Measured values from PMC7862700, “An all-to-all approach to the identification of sequence-specific readers for epigenetic DNA modifications on cytosine”.

Experiments:
Assay in all cases: DAPPL (digital affinity profiling via proximity ligation, sequencing); 10 mM Tris-HCl pH 7.5, 50 mM NaCl, 1 mM DTT, 4% glycerol, room temperature, 30 min; GST-TFs on glutathione beads, 16-mer random dsDNA library, 0.1% formaldehyde crosslink after washing; high values mean tight binding
Conditions in all cases: protein: recombinant; tags: N-terminal GST; dsDNA, one strand shown
ETV1 = ETV1 (Homo sapiens, UniProt P50549 1-477)
In short: (§1)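 In yeast, human transcription factors were expressed with a GST fusion, then pulled down on glutathione beads and given DNA barcodes. Pooled with a tag-only sample, they were exposed to 200 nmole of a 16-mer random double-stranded DNA library (Tris/NaCl/DTT/glycerol buffer, room temperature, 30 min), washed, crosslinked with 0.1% formaldehyde, proximity-ligated using BsaI/T4 ligase for 1 h at 37 °C, PCR-amplified and read on an Illumina NextSeq500. Each hexamer's frequency of reads for a factor, divided by the matching frequency for the tag-only sample, gives the binding signal.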

ERF = target: T1, ERF (Homo sapiens, UniProt P50548 1-548)
T1 sequence: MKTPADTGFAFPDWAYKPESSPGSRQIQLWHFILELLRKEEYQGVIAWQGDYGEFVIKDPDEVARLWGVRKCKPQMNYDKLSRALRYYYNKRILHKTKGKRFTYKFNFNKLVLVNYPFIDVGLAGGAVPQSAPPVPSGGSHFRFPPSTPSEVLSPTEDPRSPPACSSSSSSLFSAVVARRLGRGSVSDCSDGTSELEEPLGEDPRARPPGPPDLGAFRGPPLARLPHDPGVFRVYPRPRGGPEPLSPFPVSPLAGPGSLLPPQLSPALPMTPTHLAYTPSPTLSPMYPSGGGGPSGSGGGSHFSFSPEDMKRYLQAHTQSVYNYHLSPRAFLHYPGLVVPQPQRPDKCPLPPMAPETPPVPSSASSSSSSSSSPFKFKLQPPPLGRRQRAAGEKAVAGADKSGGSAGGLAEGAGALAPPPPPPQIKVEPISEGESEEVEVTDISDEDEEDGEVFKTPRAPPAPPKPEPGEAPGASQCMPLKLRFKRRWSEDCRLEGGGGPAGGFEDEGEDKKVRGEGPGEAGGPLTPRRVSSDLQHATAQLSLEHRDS
In short: as §1

ETV3L = target: T2, ETV3L (Homo sapiens, UniProt Q6ZN32 1-361)
T2 sequence: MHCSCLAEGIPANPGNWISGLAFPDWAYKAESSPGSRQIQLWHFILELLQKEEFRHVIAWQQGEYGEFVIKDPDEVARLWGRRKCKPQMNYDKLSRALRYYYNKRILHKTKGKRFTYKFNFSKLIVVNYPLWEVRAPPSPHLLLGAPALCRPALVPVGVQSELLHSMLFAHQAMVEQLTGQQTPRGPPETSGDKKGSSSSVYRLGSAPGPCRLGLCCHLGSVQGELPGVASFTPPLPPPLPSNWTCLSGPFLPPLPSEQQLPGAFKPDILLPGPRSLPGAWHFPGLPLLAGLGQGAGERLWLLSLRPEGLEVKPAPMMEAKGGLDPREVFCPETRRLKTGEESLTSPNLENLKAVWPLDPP
In short: as §1

ETS2 = target: T3, ETS2 (Homo sapiens, UniProt P15036 1-469)
T3 sequence: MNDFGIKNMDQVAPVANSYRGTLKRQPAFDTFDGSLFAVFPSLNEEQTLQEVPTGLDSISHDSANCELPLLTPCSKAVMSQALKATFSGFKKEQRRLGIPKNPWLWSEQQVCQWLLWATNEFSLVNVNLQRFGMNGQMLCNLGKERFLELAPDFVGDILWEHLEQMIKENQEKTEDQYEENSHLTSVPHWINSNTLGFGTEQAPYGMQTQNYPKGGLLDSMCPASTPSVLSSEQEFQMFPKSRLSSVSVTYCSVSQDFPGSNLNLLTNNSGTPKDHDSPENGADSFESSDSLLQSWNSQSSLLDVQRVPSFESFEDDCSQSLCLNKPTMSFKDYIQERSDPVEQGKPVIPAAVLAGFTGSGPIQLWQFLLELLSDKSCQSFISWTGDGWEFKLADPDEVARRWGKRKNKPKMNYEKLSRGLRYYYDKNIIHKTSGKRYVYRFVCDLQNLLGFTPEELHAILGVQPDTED
In short: as §1

SPDEF = target: T4, SPDEF (Homo sapiens, UniProt O95238 1-335)
T4 sequence: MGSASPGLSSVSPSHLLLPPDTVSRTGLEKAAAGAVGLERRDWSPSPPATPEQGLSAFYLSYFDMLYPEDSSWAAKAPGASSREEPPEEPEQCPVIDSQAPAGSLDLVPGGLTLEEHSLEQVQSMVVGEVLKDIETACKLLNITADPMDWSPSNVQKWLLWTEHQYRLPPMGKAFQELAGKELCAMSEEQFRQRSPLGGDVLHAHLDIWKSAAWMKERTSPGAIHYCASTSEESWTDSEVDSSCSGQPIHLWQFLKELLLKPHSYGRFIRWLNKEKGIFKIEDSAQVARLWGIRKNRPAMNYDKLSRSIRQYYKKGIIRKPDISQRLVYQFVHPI
In short: as §1

ETV7 = target: T5, ETV7 (Homo sapiens, UniProt Q9Y603 1-341)
T5 sequence: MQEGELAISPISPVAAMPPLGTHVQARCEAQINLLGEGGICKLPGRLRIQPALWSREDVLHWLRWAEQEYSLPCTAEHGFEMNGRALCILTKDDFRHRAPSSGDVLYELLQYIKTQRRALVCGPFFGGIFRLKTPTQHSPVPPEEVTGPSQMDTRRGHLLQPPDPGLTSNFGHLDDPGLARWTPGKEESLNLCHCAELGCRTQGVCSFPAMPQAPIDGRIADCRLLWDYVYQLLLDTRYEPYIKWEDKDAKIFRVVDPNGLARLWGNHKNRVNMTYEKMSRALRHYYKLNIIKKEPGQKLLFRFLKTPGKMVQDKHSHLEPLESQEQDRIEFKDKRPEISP
In short: as §1

ELF5 = target: T6, ELF5 (Homo sapiens, UniProt Q9UKW6-2 1-255)
T6 sequence: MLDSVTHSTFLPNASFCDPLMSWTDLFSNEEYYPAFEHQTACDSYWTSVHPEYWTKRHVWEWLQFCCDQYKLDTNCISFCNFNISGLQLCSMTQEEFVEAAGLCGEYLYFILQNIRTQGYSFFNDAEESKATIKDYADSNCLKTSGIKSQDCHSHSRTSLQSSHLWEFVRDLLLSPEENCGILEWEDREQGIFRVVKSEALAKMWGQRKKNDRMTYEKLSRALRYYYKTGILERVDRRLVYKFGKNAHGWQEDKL
In short: as §1

ETV3 = target: T7, ETV3 (Homo sapiens, UniProt P41162-2 1-143)
T7 sequence: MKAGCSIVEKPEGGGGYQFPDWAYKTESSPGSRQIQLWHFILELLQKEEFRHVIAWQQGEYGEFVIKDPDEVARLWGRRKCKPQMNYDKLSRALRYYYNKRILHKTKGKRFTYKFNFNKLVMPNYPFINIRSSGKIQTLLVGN
In short: as §1

ETV6 = ETV6 (Homo sapiens, UniProt P41212 1-452)
In short: as §1

Chain of ETV1 (P50549 whole entry, the tested form may be a part): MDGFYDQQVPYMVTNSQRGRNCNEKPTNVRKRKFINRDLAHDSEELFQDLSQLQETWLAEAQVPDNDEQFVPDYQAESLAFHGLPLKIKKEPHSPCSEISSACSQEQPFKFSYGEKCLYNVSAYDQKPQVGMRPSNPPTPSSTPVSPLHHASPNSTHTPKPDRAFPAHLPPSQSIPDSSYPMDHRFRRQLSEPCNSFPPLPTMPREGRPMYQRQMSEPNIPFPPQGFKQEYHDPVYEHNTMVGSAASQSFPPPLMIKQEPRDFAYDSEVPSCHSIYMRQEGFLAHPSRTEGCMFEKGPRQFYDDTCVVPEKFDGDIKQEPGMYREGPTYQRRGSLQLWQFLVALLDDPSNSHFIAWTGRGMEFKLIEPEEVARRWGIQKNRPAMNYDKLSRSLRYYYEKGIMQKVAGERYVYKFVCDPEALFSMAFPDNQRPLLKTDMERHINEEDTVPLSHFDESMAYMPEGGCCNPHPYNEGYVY
Chain of ETV6 (P41212 whole entry): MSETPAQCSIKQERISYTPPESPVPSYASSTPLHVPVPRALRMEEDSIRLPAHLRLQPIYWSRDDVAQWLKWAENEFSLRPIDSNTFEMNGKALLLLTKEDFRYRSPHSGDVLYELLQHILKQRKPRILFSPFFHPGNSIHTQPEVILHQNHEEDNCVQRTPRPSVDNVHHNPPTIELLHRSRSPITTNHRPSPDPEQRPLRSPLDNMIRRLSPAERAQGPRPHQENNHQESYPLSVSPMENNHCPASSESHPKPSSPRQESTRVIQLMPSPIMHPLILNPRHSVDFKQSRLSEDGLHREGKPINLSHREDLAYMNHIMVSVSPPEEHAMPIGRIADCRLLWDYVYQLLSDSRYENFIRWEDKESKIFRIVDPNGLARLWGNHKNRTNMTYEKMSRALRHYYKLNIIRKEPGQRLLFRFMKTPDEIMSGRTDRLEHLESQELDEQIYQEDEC

In the case of TAACCT, the binding signal (ETV1) is reported as 1.31 fold enrichment (6-mer frequency, TF over GST control), the binding signal (ERF) is reported as 1.35 fold enrichment (6-mer frequency, TF over GST control) and the binding signal (ETV3L) is reported as 1.28 fold enrichment (6-mer frequency, TF over GST control). The binding signal (ETS2) was 1.31 fold enrichment (6-mer frequency, TF over GST control), the binding signal (SPDEF) was 1.23 fold enrichment (6-mer frequency, TF over GST control) and the binding signal (ETV7) was 1.26 fold enrichment (6-mer frequency, TF over GST control). The binding signal (ELF5) was 1.29 fold enrichment (6-mer frequency, TF over GST control), the binding signal (ETV3) was 1.31 fold enrichment (6-mer frequency, TF over GST control) and the binding signal (ETV6) was 1.23 fold enrichment (6-mer frequency, TF over GST control).
